The values that follow come from PubChem BioAssay (NCATS).

Results filed as inconclusive are left out. Where a call stands in place of a potency, no number is given. Unmarked numbers belong to inactive results. Calls of active or inactive are those of the source. Calls follow the shape of the dose curve; as a rule, active = well fitted curve in the direction sought with a large enough effect; inconclusive = small, poorly fitted or top-dose-only effect, or another doubt; inactive = no such curve, though single readings can be large; an effect the other way counts as inactive or inconclusive. Bridge positions count the residues as written; N and C are the ends. Square brackets hold non-standard residues; d marks the D form. Side chains are listed from the residue outwards. Peptide text beside a SMILES is read from it. * marks the point of attachment. Phg(4-OMe) = COc1ccc([C@H](N)C(=O)O)cc1; d(aIle) = CC[C@H](C)[C@@H](N)C(=O)O; d(aThr) = C[C@@H](O)[C@@H](N)C(=O)O; NMeF = CN[C@@H](Cc1ccccc1)C(=O)O; Isobutyryl = CC(C)C(=O)*

Chain of Nuclear receptor subfamily 1 group I member 3 (Homo sapiens) (Q14994 whole entry, looked up): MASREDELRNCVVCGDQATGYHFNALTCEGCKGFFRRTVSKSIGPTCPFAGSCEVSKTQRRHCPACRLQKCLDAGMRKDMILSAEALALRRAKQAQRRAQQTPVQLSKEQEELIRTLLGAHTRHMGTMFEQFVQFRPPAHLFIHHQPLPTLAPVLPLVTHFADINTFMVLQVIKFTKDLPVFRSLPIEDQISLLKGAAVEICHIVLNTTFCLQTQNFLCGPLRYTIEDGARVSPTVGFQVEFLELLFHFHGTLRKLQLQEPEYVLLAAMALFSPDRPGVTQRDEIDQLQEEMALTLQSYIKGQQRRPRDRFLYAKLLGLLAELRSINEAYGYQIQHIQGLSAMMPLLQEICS

The target of one experiment is Nuclear receptor subfamily 1 group I member 3 (Homo sapiens) (UniProt Q14994). In words: qHTS for Constitutive Androstane Receptor (CAR) Antagonist screened against the NCATS CANVASS Library (AID 1347372).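 Also: cells stimulated with 50 nM CITCO agonist so inhibition reflects antagonism.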 To be noted: HepG2-hCAR-CYP2B6 luciferase, CITCO-stimulated antagonist mode; series mostly up to 46.1 µM. The essentials:
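Antagonist mode: compound added alongside 50 nM CITCO to HepG2-hCAR-CYP2B6 reporter cells, 24hr at 37C. Viability by CellTiter-Fluor fluorescence, then CAR-driven luciferase by ONE-Glo luminescence.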
For `CC(=O)Oc1cc2c(c(OC(C)=O)c1C1CCc3cc(Cl)c(Cl)n31)C(=O)n1c-2cc(Cl)c1Cl` (stereo not given), the Potency result is “inactive”. `COc1cc2c(cc1OC)[C@@H](c1ccc3c(c1)OCO3)C(C)C(C)C2=O` (stereo not given in full): the Potency entry is “inactive”. As for `C/C=C(/C)c1c(Cl)c(O)c(C)c2c1Oc1c(Cl)c(O)c(Cl)c(C)c1C(=O)O2`, the Potency entry is “inactive”.

As to `CC(C)C[C@@H]1c2c(O)c(C=O)c(O)c(C=O)c2O[C@]2(C)C=C[C@@H](C(C)C)C[C@H]12`, the Potency entry was “inactive”.

In the case of `C/C=C(/C)c1cc(O)c(C)c2c1Oc1cc(O)cc(C)c1C(=O)O2`, the Potency result is “inactive”. Still for that read-out and setting: the entry for `CC(C)[C@]12CC[C@@]3(C)[C@H](C)CC[C@H](O)[C@@]3(CC1)c1cc3c(cc12)[nH]c1ccccc13` is “inactive”; for `C[C@H]1C=C[C@H]2CCCC[C@@H]2[C@H]1C(=O)[C@H]1CC2=C(C(=O)O)CCN2C1=O` it is “inactive”. The same measure, in the same setting: the entry for `C/C=C(/C)c1c(Cl)c(OC)c(C)c2c1Oc1c(Cl)c(O)c(Cl)c(C)c1C(=O)O2` is “inactive”. Consider `C/C(=C\CC[C@@H](C)[C@H]1CC[C@]2(C)C3=CCC4C(C)(C)[C@@H](O)C[C@@H](O)[C@]4(C)C3[C@H](O)C[C@@]12C)CO` (stereo not given in full), for which the Potency entry is “inactive”. Turning to `COC12OC1(C13OC1(OC)C(=O)c1cc4cc(C)oc(=O)c4c(O)c1C3O)C(O)c1c(cc3cc(C)oc(=O)c3c1O)C2=O` (stereo not given), the Potency result is “inactive”. Regarding `CO[C@H]1[C@@H](OC(=O)/C(C)=C\[C@@H]2O[C@@H]2[C@H]2O[C@H]2C)[C@H](O)[C@H](OCC23C[C@@H]4[C@H](C)CC[C@H]4C4(C=O)CC2C=C(C(C)C)C34C(=O)O)O[C@@H]1C` (stereo not given in full), the Potency entry is “inactive”.

A further experiment has the same target. Description: qHTS for Constitutive Androstane Receptor (CAR) Agonist screened against the NCATS CANVASS Library (AID 1347373).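 Also: every well also contained 1.5 µM PK11195 alongside the test compound.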 Also: potency is read from the fitted curve at half-maximal effect. To be noted: HepG2-hCAR-CYP2B6 luciferase reporter, ONE-Glo luminescence; series mostly up to 46.1 µM. The essentials: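 Cells were plated and allowed to attach for 4hr, then dosed with compound in an 11-point series alongside 1.5uM PK11195. After 24hr at 37C, viability was measured fluorometrically and CAR-driven CYP2B6 reporter luminescence was recorded.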
For `CC(C)=CCC[C@]12c3cc4c(cc3CC[C@@]1(C)[C@H](C)CC[C@@H]2O)[nH]c1ccccc14`, the Potency entry was “inactive”. In the case of `C/C=C/C1C=CC2CC(C)CC(C)C2C1C(=O)CC(=O)NC(CO)C/C=C/CCCCC` (stereo not given), the Potency entry is “inactive”. The same measure, in the same setting: the entry for `C=CC(CCCCC)C1C(=O)NC(=O)C1C(=O)C1C(/C=C/C)C=CC2CC(C(=O)O)CC(C)C21` (stereo not given) is “inactive”; for `COc1cc(/C=C/C(=O)OC[C@@H](Cc2ccc(O)c(OC)c2)[C@@H](COC(=O)/C=C/c2ccc(O)c(OC)c2)Cc2ccc(O)c(OC)c2)ccc1O` it is “inactive”. As for `O=C1CC2OCC=C3CN4C5CC3C2[C@@H]2N1c1ccccc1[C@]52C[C@@H]4C1=C[C@H]2C3CC4N(CC[C@@]45c4ccccc4N(C1=O)[C@@H]25)C/C3=C/CO` (stereo not given in full), the Potency is 11.7 µM (active). The same measure, in the same setting: the entry for `C=C1CC[C@@H](O[C@H]2C[C@@](O)([C@H](C)NC(=O)c3[nH]c(C)c(Cl)c3Cl)[C@H](O)[C@@H](C)O2)[C@@H]2C=C[C@H](C)C(/C(O)=C3/C(=O)[C@H](C(C)C)N([C@@H]4O[C@H](C)[C@H](OC(N)=O)[C@H](OC(C)=O)[C@@H]4OC)C3=O)[C@@H]12` (stereo not given in full) is “inactive”; for `CC[C@H](C)[C@H]1NC(=O)[C@@H](NC(=O)C(C)C)[C@@H](C)OC(=O)[C@H](COC(=O)CNC(C)=O)NC(=O)[C@@H]([C@@H](C)O)NC(=O)[C@H](Cc2ccccc2)N(C)C(=O)[C@H](c2ccc(OC)cc2)NC1=O` (Isobutyryl-T[d(aIle)][Phg(4-OMe)][NMeF][d(aThr)]S([Gly-Ac]); ester 1-C) it is “inactive”. Still for that read-out and setting: under `COc1c(O)cc2c(c1O)C(=O)c1c(coc1C)C2=O` stands “inactive”; under `C[C@]12CC[C@]3(C1)[C@H](CC2=O)C[C@@H](OC(=O)c1ccccc1)[C@H]1[C@](C)(C(=O)O)CCC[C@@]13C`, “inactive”; under `Cc1occ2c1C(=O)c1c(cc(O)c(O)c1O)C2=O`, “inactive”. Still for that read-out and setting: under `C=C[C@](Cl)(CBr)CCC=C(C)C` stands “inactive”; under `CC(=O)O[C@H]1c2ccccc2-c2c3c(cc4c2[C@@H]1N(C(C)=O)CC4)OCO3`, “inactive”. With `C=CC(CCCCC)C1C(=O)NC(=O)C1C(=O)C1C2C(C)CC(C(=O)O)CC2CC1(O)C(=O)/C=C/C` (stereo not given), the Potency entry is “inactive”. With `O[C@H]1c2ccccc2-c2c3c(cc4c2[C@@H]1NCC4)OCO3`, the Potency result is “inactive”. As for `C[C@]12CCC[C@](C)(C(=O)O)[C@@H]1CC[C@@]1(C)c3cocc3CC[C@H]21`, the Potency entry is “inactive”. For the compound `COc1cc(C2OCC3C(c4ccc(O)c(OC)c4)OCC23)ccc1O` (stereo not given), the activation was 1.13% [at 9.19 µM]. For the compound `COc1cc(O)c(C(=O)[C@@H]2[C@H](CC=C(C)C)C(C)=CC[C@H]2c2ccccc2)c(O)c1`, the Potency result was “inactive”. Consider `C[n+]1cc2cc(C(N)=O)[nH]c3c(=N)c(Cl)c(N)c1c23`, for which the Potency entry was “inactive”. With `CCC(=O)N[C@@H](C[C@H](C)C(Cl)(Cl)Cl)C(=O)N1C(=O)C=C(OC)[C@@H]1CC(C)C`, the Potency entry was “inactive”.
